In ChEMBL document CHEMBL3988442, “University of Dundee, Small-Polar-MMV Screening Library” (2021):

These compounds were tested against AMP-activated protein kinase, AMPK (Homo sapiens) (UniProt P54646+O43741+P54619+Q9UGJ0+Q9Y478+Q13131+Q9UGI9) (assay: AMP-dependent Kinase enzyme assay. An in vitro enzyme assay that detects ADP turnover that is directly proportional to AMPK activity. This uses naive AMPK that is activated during the assay with MK-8722). Details: 30 µM.
Type: functional
Design: scale not given: direction of the effect not stated beside the values

Row | Structure (SMILES) | Percent Effect [%]
1 | CCn1nc(C)c(NC(=O)CN(C)C(C)c2ccon2)c1C (stereo not given) | -1.21
2 | CCNC(=O)c1ccnc(CC2COc3c(cccc3OC)C2)c1 (stereo not given) | -3.13
3 | Cc1onc(-c2ccncc2)c1C(=O)NC1CCCOC1 (stereo not given) | -0.537
4 | COCc1ccccc1C(=O)OCc1noc(C)n1 | 6.88
5 | CC(C)N(Cc1ccccn1)C(=O)CCOc1cccc(F)c1 | -0.803
6 | COC(CNC(=O)c1ccc[nH]1)c1cccc(Cl)c1 (stereo not given) | 1.53
7 | Cc1nn(C)c(C)c1-c1ccc(=O)n(C(C)C(=O)NC2CC2)n1 (stereo not given) | 9.59
8 | COc1ccc(N2CCN(Cc3nc(CSC)no3)C(C)C2=O)cc1 (stereo not given) | 4.28
9 | CC(NC(=O)N1CCCN(C)CC1)c1ccc(S(N)(=O)=O)cc1 (stereo not given) | 5.68
10 | CS(=O)(=O)N1CCN(C(=O)c2cncs2)CC(C(N)=O)C1 (stereo not given) | 9.41
11 | COc1ccc(CCNC(=O)c2ccc(=O)n(C)c2)c(Cl)c1 | 5.99
12 | CCOCc1ccc(NC(=O)N2CCOC3(CCC3)C2)cc1 | -2.16
13 | O=C(CCn1ccnc1)N1CCC(c2nnc(-c3ccccn3)o2)CC1 | 1.44
14 | Cc1ccc(C)c(CC(=O)NC2CCS(=O)(=O)CC2)c1 | -4.86
15 | Cc1cnc(CCNC(=O)NCCc2ccc(O)cc2)s1 | 38.4
16 | Cc1cc(C)n(CCN2CCC(N(C)Cc3noc(C4CC4)n3)C2)n1 (stereo not given) | 3.34
17 | CN(Cc1cccc(OC(F)(F)F)c1)Cc1cnn(C)c1 | -4.15
18 | O=c1c(CN2CCCCC2)coc2ccc(Cl)cc12 | -4.07
19 | O=C(NCCc1cc(N2CCOCC2)nc(N2CCCC2)n1)C1CC1 | 13.9
20 | COc1c(C2CCCN2CC(=O)Nc2nccs2)c(C)nn1C (stereo not given) | 7.38

Row | Structure (SMILES) | Percent Effect [%]
21 | Cc1cc(CC(=O)NC2CCCN(c3ccccc3F)C2=O)n[nH]1 (stereo not given) | 10.6
22 | CN1CCc2nc(C3CCCN(S(=O)(=O)c4ccccc4)C3)ncc2C1 (stereo not given) | 6.25
23 | COc1ccc(-c2cc(C3CC3)c(C#N)c(N)n2)cc1F | 9.02
24 | CC(C)(C)c1n[nH]cc1CNC1CCC(C(F)(F)F)CC1 (stereo not given) | 3.78
25 | O=C(Nc1ccccc1OCCc1ccccn1)N1CCOCC(O)C1 (stereo not given) | 2.87
26 | COc1cc(Br)c(CNc2ccn(CCC(N)=O)n2)cc1OC | 3.74
27 | COc1ccccc1C1CCN(C(=O)CN2C(=O)OC(C)(C)C2=O)CC1 | -11.8
28 | CCC1(CC)CC(=O)N(CC(O)c2ccc(Cl)cc2)C1=O (stereo not given) | 7.86
29 | O=C(COCC1CCCO1)N(Cc1cccnc1)c1ccc(F)cc1 (stereo not given) | -8.95
30 | CC(NCc1nnc2n1CCCC2)c1nc(C(C)(C)C)no1 (stereo not given) | -0.825
31 | CCOC(=O)CC1(Nc2nc(C)nc3c2cnn3C)CCCCC1 | 14.9
32 | CC(Cn1ccnc1)NC(=O)NCCN1CCCCCC1=O (stereo not given) | 0.204
33 | CCNc1ncc(C(=O)NCCc2csc(-c3ncccn3)n2)cn1 | -8.34
34 | CCCNc1ncc(CN2CCOC(Cc3cccc(F)c3)C2)cn1 (stereo not given) | 6.84
35 | CCS(=O)(=O)NCc1nc(C)cc(N2CCCCC2)n1 | 0.829
36 | CN1CCN(C)C(CNc2c(C#N)cnc3ccc(Cl)cc23)C1 (stereo not given) | 8.02
37 | Cc1nc(CNC(=O)Nc2cc(F)ccc2N2CCN(C)CC2)no1 | 13.3
38 | CC1COCCN1C(=O)Cc1cc(Cl)c2c(c1)OCCO2 (stereo not given) | 13.4
39 | CCc1c(C)nn2c(O)cc(C3CCN(C(=O)c4cnn(C)c4)C3)nc12 (stereo not given) | 5.68
40 | O=C(C1CCCN(CCc2ccc3c(c2)CCO3)C1)N1CCCC1 (stereo not given) | 1.69
